A selection follows.
aSyn UTR act = Activators via SNCA 5'UTR binding, MLPCN | alpha-synuclein 5'UTR reporter, activators screen | activity score, % (tested at 7.5 µM), hits read low | 300,000 tested, 7.1% active | AID 1814; in the data active = activity score below about -60%
Active calls of the source: *.

SMILES	aSyn UTR act
Cc1ccc(C(=O)Nc2ccc(Br)c(C(F)(F)F)c2)cc1	-212*
O=C(CC(Nc1ccccc1Cl)C(=O)OCC(=O)c1cccs1)c1ccccc1 (configuration not stated)	-119*
COc1ccccc1NC(=O)c1ccc([N+](=O)[O-])o1	-98*
COc1cc(SC)ccc1C(=O)Nc1ccc(C)cc1	-142*
O=C(/C=C/c1ccc2c(c1)OCO2)Nc1ccc(Cl)cn1	-110*
COc1nc(-c2ccccc2)ccc1-c1noc(-c2cccs2)n1	-198*
O=C(Nc1ccc(N2CCOCC2)c(Cl)c1)c1ccc2c(c1)OCCO2	-93*
O=C(Nc1ccccc1Cl)c1ccc([N+](=O)[O-])o1	-139*
CCc1ccc(O)c(-c2cc(C(=O)Nc3cccnc3)[nH]n2)c1	-162*
COc1cc(OC)c(C(=O)O/N=C(\N)c2ccc(C)cc2)cc1OC	-66*
CN(C)S(=O)(=O)c1cccc(-c2nnc(-c3ccccc3)o2)c1	-113*
O=C(Nc1ccc(Cl)cc1)Nc1ccccn1	-167*
Cc1cc(=O)[nH]c(N/N=C/c2cc(C)n(-c3ccccc3)c2C)n1	-63*
CCOC(=O)C1CCN(C(=O)c2cc3c(ccc4ccccc43)o2)CC1	-115*
COc1ccc(NC(=O)CSC2CCCCC2)cc1	-158*
C=CCNC(=O)c1ccc(OC2CCN(S(=O)(=O)N(C)C)CC2)cc1	-162*
Cc1ccc(-c2nc(N/N=C/c3ccncc3)c3ccccc3n2)cc1	-120*
O=C(Cc1ccccc1)Nc1ccc(N2CCOCC2)cc1	-73*
O=c1[nH]c(Nc2ccc(F)cc2)cc2ccccc12	-75*
O=C(CSc1nnc(COc2ccc(Cl)cc2)o1)N1c2ccccc2CCc2ccccc21	60
O=C(Nc1ccc(-n2cc(Cl)cn2)cc1)c1ccncc1	-92*
Cc1ccc(C(=O)N/N=C\c2ccc(-c3ccc(Cl)c(Cl)c3)o2)cn1	-66*
CC(C)c1ccc2oc(-c3ccc(NC(=O)c4ncn[nH]4)cc3)nc2c1	-80*
CN(C)S(=O)(=O)c1ccc(C(=O)Nc2ccc3ncccc3c2)cc1	-86*
O=C(/C(C=Nc1ccc(F)cc1)=C(/O)c1ccco1)C(F)(F)F	-113*
SMILES	aSyn UTR act
N=C1C(c2nc3ccccc3s2)=C(O)CN1c1ccccc1	-120*
O=C(/C=C/Nc1ccccc1)c1ccc(Oc2ncccn2)cc1	-244*
Oc1ccc(-c2csc(Nc3ccccn3)n2)c(O)c1	-134*
CC(=O)N1c2ccc(S(=O)(=O)N3CCC(C(=O)NCc4ccccc4Cl)CC3)cc2CC1C (configuration not stated)	-182*
CC(=O)Nc1cccc(C(=O)/C=C/c2ccc(/C=C/C(=O)c3cccc(NC(C)=O)c3)cc2)c1	-129*
CC(=O)Nc1ccc(NC(=S)NC(=O)c2cc3ccccc3o2)cc1	-71*
CCCSc1nsc(NC(=O)CCC)n1	-142*
CC1CCCN(C(=O)CSc2nnc(-c3cccs3)o2)C1 (configuration not stated)	-79*
COc1ccc(C(=O)/C=C2\NCCc3cc(OC)c(OC)cc32)cc1OC	64
C/C(=N/NC(=O)OC(C)(C)C)c1ccco1	-86*
CCC(=O)Nc1cccc(NC(=O)c2cc3ccccc3o2)c1	-168*
CCN1CCN(Cc2ccc(NC(=O)c3ccc(C)c(NC(=O)c4ccno4)c3)cc2C(F)(F)F)CC1	67
CC(=O)c1sc2nc(-c3cccs3)ccc2c1N	-272*
Cc1ccc(C(=O)N2C(=O)C(c3ccccc3)Oc3ccccc32)cc1 (configuration not stated)	93
COC(=O)[C@@H]1CCCN1C(=O)CCc1nnc(CCC2CCCCC2)o1	-116*
COC(=O)c1ccc(/C=C2\Oc3ccccc3NC2=O)cc1	-110*
COCc1c(C(=O)Nc2ccc(Cl)cc2F)oc2ccccc12	-116*
Cc1ccc(/C=C2\SC(=S)N(CCCC(=O)Nc3cc(C)on3)C2=O)cc1	58
Cc1ccc(C2CCN(C(=O)Nc3ccc(F)cc3)C2)cc1 (configuration not stated)	-125*
COc1ccc(C2Nc3ccccc3C(=O)N2c2ccccc2)cc1CN1CCOCC1 (configuration not stated)	-70*
O=C(Nc1nc2ccc(Cl)cc2s1)c1cccc(N2C(=O)CCC2=O)c1	-78*
CCCC(=O)Nc1ccc(NC(=O)c2cccs2)cn1	-105*
COc1cc(/C=N/NC(=O)c2cccc([N+](=O)[O-])c2)ccc1OCc1ccc(C)cc1	-99*
CCOc1ccc2nc(NS(=O)(=O)Cc3ccccc3)sc2c1	-66*
Nc1ccc(-c2cc(N)n(-c3ccccc3)n2)cc1	-104*
SMILES	aSyn UTR act
Cc1nnc(SCC(=O)Nc2sc3c(c2C#N)CCCCC3)n1N	-74*
O=C1c2ccccc2S(=O)(=O)c2cc(N3CCc4ccccc4C3)ccc21	-180*
O=C(OCc1nnc(-c2ccc(Cl)cc2)o1)C12CC3CC(CC(O)(C3)C1)C2	-205*
CCCCOC(=O)Nc1cccc(Cl)c1C	-104*
Cc1cc2oc(=O)cc(COC(=O)c3n[nH]c4ccccc34)c2cc1C	-134*
CCCOC(=O)c1ccc(NC(=O)C2CCCO2)cc1 (configuration not stated)	-110*
CCOC(=O)C1CCCN(C(=O)CCC(=O)Nc2ccc3nc(N4CCOCC4)cc(C)c3c2)C1 (configuration not stated)	-63*
CC(C)C[C@H](NC(=O)c1nc[nH]c1C(=O)N[C@@H](CC(C)C)C(=O)OC(C)(C)C)C(=O)OCc1ccccc1	61
Cn1cc(CNC(=O)c2ccc3nc(Cc4ccccc4F)oc3c2)cn1	-84*
Cc1ccc(C(=O)/C=C/c2cn(CN3CCN(C)CC3)c3ccccc23)cc1	-231*
CCCCN1C(=O)C(=O)N(c2ccccc2)C1=S	-135*
CCN1C(=O)/C(=C/C=C2\C=CN(CC)c3ccccc32)SC1=S	-80*
Cc1ccc(-c2onc3ccc(C=O)cc23)cc1	-139*
O=C(Nc1nccs1)c1ccc(-c2ccc(F)c(Cl)c2)o1	-151*
CC(=NC1CC1)C1=C(O)c2ccccc2C1=O	-177*
Fc1ccc(N/N=C/c2cccnc2)c(F)c1	-114*
Fc1ccccc1-c1ccc(/C=N/Nc2nc3ccccc3[nH]2)o1	-217*
Cc1ccc(N2CCN(C(=O)c3cn(CC4CCCCC4)nn3)C(C)C2)cc1 (configuration not stated)	-154*
COC(=O)c1c(NC(=O)/C=C/c2ccco2)sc2c1CCC2	-143*
CC1(C)CC(=O)c2sc(NC(=O)c3ccc4ncsc4c3)nc2C1	-77*
Nc1ccccc1NC(=O)NC(=O)c1ccccc1	-169*
COc1cccc(-c2csc(NC(C)=O)n2)c1	-181*
O=C(c1cc(COc2ccc(F)cc2Cl)on1)N1CC2C[C@@H]3CC1C[C@H](C2)C3	-190*
Cc1ccc(NC(=O)C(C)OC(=O)c2n[nH]c3ccccc23)cc1 (configuration not stated)	-71*
O=C(N/N=C/c1cc(Br)c(Br)o1)c1ccc2c(c1)OCCO2	-135*
SMILES	aSyn UTR act
CCCCNC(=O)CCC(=O)Nc1ccc2nc(N3CCCCC3)cc(C)c2c1	-141*
COc1ccc(-c2cc3ccccc3oc2=O)cc1	-71*
O=C(Nc1ccc2c(c1)CCC2)c1ccc(Br)o1	-157*
Cc1c(C(=O)NCCC2=CCCCC2)cccc1[N+](=O)[O-]	-90*
COc1ccc(-c2csc(NCc3ccco3)n2)cc1	-160*
COc1ccccc1NC(=O)c1cnc2n(c1=O)CCS2	-133*
COCCSc1nnc(NC(=O)c2ccco2)s1	-81*
Cc1ccc(/C=N/NC(=O)c2ccccn2)o1	-74*
O=C(NC(=S)Nc1ccc(CN2CCCCC2)cc1)c1cc2ccccc2o1	-68*
Cc1c(Cl)cnc(NC(=O)COC(=O)c2ccc3ncsc3c2)c1Cl	67
Cc1ccc2cccc(OCCCOc3ccccc3F)c2n1	-74*
CCOc1ccccc1NC(=O)Nc1ccc2c(c1)OCO2	-85*
CCCCC(=O)Nc1ccc2c(c1)nc1n2CCSC1	-84*
CCOc1ccc(NC(=O)Nc2ccc(Br)cn2)cc1	-105*
O=C(Nc1ccccc1O)c1csc2c1CCCC2	-157*
